Data as given in PubChem BioAssay (Tox21).
Inconclusive results are not listed. Activity calls are given as the source filed them. The call rests on the fitted dose curve; in most records, active means well fitted curve in the direction sought with a large enough effect in the repeat runs; inconclusive means weak or mixed curves; inactive means no such curve, though single readings can be large; an effect the other way counts as inactive or inconclusive.

Assays:
[1] = A CellTox Green Cytotoxicity Assay to monitor cytotoxicity in HEK293 cells - 40 hour (AID 1224871); further: nearly all actives have a fitted effect of over 45% in size
Outline: (§1)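 Cytotoxicity was tracked continuously in HEK293 cells by a DNA-binding dye excluded from viable cells. Compounds were transferred in DMSO 5 h after seeding; fluorescence was recorded at intervals up to 40 h.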

[2] = qHTS RealTime-Glo MT Cell Viability Assay in HEK293 cells - 16 hour (AID 1224872); further: nearly all actives have a fitted effect of over 50% in size; further: potency means the concentration at half of the fitted maximal effect
Outline: (§2)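 HEK293 cells were seeded at 600 cells/well together with NanoLuc luciferase and cell-permeant prosubstrate, preincubated 5 h at 37 C/5% CO2, then given compound in DMSO by pintool. Luminescence from viable-cell prosubstrate reduction was read repeatedly over 40 h.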

[3] = qHTS RealTime-Glo MT Cell Viability Assay in HepG2 cells - 8 hour (AID 1224873); further: nearly all actives have a fitted effect of over 55% in size
Outline: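 Real-time viability: cells seeded at 600 per well together with NanoLuc and cell-permeant prosubstrate, compounds added after 5 h incubation. Luminescence tracked at 0, 8, 16, 24, 32 and 40 h of exposure.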

[4] = qHTS RealTime-Glo MT Cell Viability Assay in HEK293 cells - 40 hour (AID 1224874); conditions: RealTime-Glo luminescence; max response: stronger effect = lower value; further: nearly all actives have a fitted effect of over 50% in size; further: potency means the concentration at half of the fitted maximal effect
Outline: (§3)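 Nonlytic bioluminescent viability monitoring. HEK293 at 600 cells/well with reagent; 5 h settle; compound transfer by pintool; plates held at 37 C and read at set time points.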

[5] = A CellTox Green Cytotoxicity Assay to monitor cytotoxicity in HEK293 cells - 24 hour (AID 1224875); further: series mostly up to about 77 µM; nearly all actives have a fitted effect of over 45% in size
Outline: as §1

[6] = A CellTox Green Cytotoxicity Assay to monitor cytotoxicity in HepG2 cells - 16 hour (AID 1224876); further: nearly all actives have a fitted effect of over 45% in size
Outline: (§4)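 Real-time, homogeneous cytotoxicity readout: dead-cell DNA staining by CellTox Green in HepG2 monolayers, fluorescence measured at timed intervals up to 40 h of continuous compound exposure.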

[7] = qHTS RealTime-Glo MT Cell Viability Assay in HepG2 cells - 32 hour (AID 1224877); further: nearly all actives have a fitted effect of over 55% in size
Outline: (§5)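 HepG2 cells were seeded at 600 cells/well together with NanoLuc luciferase and a cell-permeant prosubstrate, preincubated 5 h at 37 C/5% CO2, then pin-dosed with compounds in DMSO. Nonlytic luminescence from viable cells was read at each time point.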

[8] = A CellTox Green Cytotoxicity Assay to monitor cytotoxicity in HepG2 cells - 24 hour (AID 1224878); further: nearly all actives have a fitted effect of over 45% in size
Outline: as §4

[9] = A CellTox Green Cytotoxicity Assay to monitor cytotoxicity in HepG2 cells - 40 hour (AID 1224879); further: nearly all actives have a fitted effect of over 40% in size
Outline: as §4

[10] = qHTS RealTime-Glo MT Cell Viability Assay in HEK293 cells - 0 hour (AID 1224880)
Outline: as §3

[11] = A CellTox Green Cytotoxicity Assay to monitor cytotoxicity in HEK293 cells - 32 hour (AID 1224881); further: nearly all actives have a fitted effect of over 40% in size
Outline: as §1

[12] = A CellTox Green Cytotoxicity Assay to monitor cytotoxicity in HepG2 cells - 0 hour (AID 1224882); further: nearly all actives have a fitted effect of over 35% in size
Outline: as §4

[13] = A CellTox Green Cytotoxicity Assay to monitor cytotoxicity in HepG2 cells - 32 hour (AID 1224883); further: nearly all actives have a fitted effect of over 50% in size
Outline: as §4

[14] = A CellTox Green Cytotoxicity Assay to monitor cytotoxicity in HEK293 cells - 8 hour (AID 1224884); further: nearly all actives have a fitted effect of over 35% in size
Outline: as §1

[15] = qHTS RealTime-Glo MT Cell Viability Assay in HepG2 cells - 16 hour (AID 1224885); further: nearly all actives have a fitted effect of over 50% in size
Outline: as §5

[16] = qHTS RealTime-Glo MT Cell Viability Assay in HEK293 cells - 24 hour (AID 1224886); further: nearly all actives have a fitted effect of over 50% in size; further: potency means the concentration at half of the fitted maximal effect
Outline: as §2

[17] = qHTS RealTime-Glo MT Cell Viability Assay in HEK293 cells - 8 hour (AID 1224887); further: nearly all actives have a fitted effect of over 50% in size; further: potency means the concentration at half of the fitted maximal effect
Outline: as §3

[18] = A CellTox Green Cytotoxicity Assay to monitor cytotoxicity in HEK293 cells - 16 hour (AID 1224888); further: nearly all actives have a fitted effect of over 35% in size
Outline: as §1

[19] = qHTS RealTime-Glo MT Cell Viability Assay in HepG2 cells - 0 hour (AID 1224889); further: nearly all actives have a fitted effect of over 50% in size
Outline: as §5

[20] = A CellTox Green Cytotoxicity Assay to monitor cytotoxicity in HepG2 cells - 8 hour (AID 1224890); further: nearly all actives have a fitted effect of over 45% in size
Outline: as §4
On the % scale 0 is the no-effect control and ±100 the full control effect.

Cc1cn([C@@H]2O[C@H](CO)[C@@H](O)[C@@H]2F)c(=O)[nH]c1=O
inactive: Potency [1] | Potency [2] | outcome [3] | max response [4] -1.92% | Potency [5] | Potency [6] | Potency [7] | Potency [8] | Potency [9] | outcome [10] | Potency [11] | Potency [12] | Potency [13] | Potency [14] | outcome [15] | Potency [16] | Potency [17] | Potency [18] | Potency [19]

O=C(CC(=O)C(F)(F)F)c1ccccc1
inactive: Potency [1] | Potency [2] | outcome [3] | max response [4] -4.62% | Potency [5] | Potency [6] | Potency [7] | Potency [8] | Potency [9] | outcome [10] | Potency [11] | Potency [12] | Potency [13] | Potency [14] | outcome [15] | Potency [16] | Potency [17] | Potency [18] | Potency [19] | Potency [20]

CNCCC(Oc1ccccc1OC)c1ccccc1 (configuration not stated)
inactive: Potency [1] | Potency [2] | outcome [3] | max response [4] -21.1% | Potency [5] | Potency [6] | Potency [7] | Potency [8] | Potency [9] | outcome [10] | Potency [11] | Potency [12] | Potency [13] | Potency [14] | outcome [15] | Potency [16] | Potency [17] | Potency [18] | Potency [19] | Potency [20]

CCC/C=C/CO
inactive: Potency [1] | Potency [2] | outcome [3] | max response [4] 0.426% | Potency [5] | Potency [6] | Potency [7] | Potency [8] | Potency [9] | outcome [10] | Potency [11] | Potency [12] | Potency [13] | Potency [14] | outcome [15] | Potency [16] | Potency [17] | Potency [18] | Potency [19] | Potency [20]

CC(=O)Nc1ccc(C)c(Cl)c1
inactive: Potency [1] | Potency [2] | outcome [3] | max response [4] -13.2% | Potency [5] | Potency [6] | Potency [7] | Potency [8] | Potency [9] | outcome [10] | Potency [11] | Potency [12] | Potency [13] | Potency [14] | outcome [15] | Potency [16] | Potency [17] | Potency [18] | Potency [19] | Potency [20]

O=c1[nH]cnc2c1ncn2[C@@H]1O[C@H](CO)[C@@H](O)[C@H]1O
inactive: Potency [1] | Potency [2] | outcome [3] | max response [4] 1.22% | Potency [5] | Potency [6] | Potency [7] | Potency [8] | Potency [9] | outcome [10] | Potency [11] | Potency [12] | Potency [13] | Potency [14] | outcome [15] | Potency [16] | Potency [17] | Potency [18] | Potency [19] | Potency [20]

Nc1ccc2ccccc2c1S(=O)(=O)O
inactive: Potency [1] | Potency [2] | outcome [3] | max response [4] -4.03% | Potency [5] | Potency [6] | Potency [7] | Potency [8] | Potency [9] | outcome [10] | Potency [11] | Potency [12] | Potency [13] | Potency [14] | outcome [15] | Potency [16] | Potency [17] | Potency [18] | Potency [19] | Potency [20]

FC(F)(F)c1ccccc1
inactive: Potency [1] | Potency [2] | outcome [3] | max response [4] 11.8% | Potency [5] | Potency [6] | Potency [7] | Potency [8] | Potency [9] | outcome [10] | Potency [11] | Potency [12] | Potency [13] | Potency [14] | outcome [15] | Potency [16] | Potency [17] | Potency [18] | Potency [19] | Potency [20]

Cc1cc2c(s1)Nc1ccccc1N=C2N1CCN(C)CC1
inactive: Potency [1] | Potency [2] | outcome [3] | max response [4] 3.41% | Potency [5] | Potency [6] | Potency [7] | Potency [8] | Potency [9] | outcome [10] | Potency [11] | Potency [12] | Potency [13] | Potency [14] | outcome [15] | Potency [16] | Potency [17] | Potency [18] | Potency [19] | Potency [20]

COc1cc(N)c(Cl)cc1C(=O)NC1CCN(Cc2ccccc2)CC1
active: Potency [2] 19 µM | Potency [4] 19 µM | Potency [16] 19 µM | Potency [17] 21.3 µM
inactive: Potency [1] | outcome [3] | Potency [5] | Potency [6] | Potency [7] | Potency [8] | Potency [9] | outcome [10] | Potency [11] | Potency [12] | Potency [13] | Potency [14] | outcome [15] | Potency [18] | Potency [19] | Potency [20]

NNS(=O)(=O)c1ccc(Oc2ccc(S(=O)(=O)NN)cc2)cc1
inactive: Potency [1] | Potency [2] | outcome [3] | max response [4] 0.181% | Potency [5] | Potency [6] | Potency [7] | Potency [8] | Potency [9] | outcome [10] | Potency [11] | Potency [12] | Potency [13] | Potency [14] | outcome [15] | Potency [16] | Potency [17] | Potency [18] | Potency [19] | Potency [20]

COc1nc(C)nc(NC(=O)NS(=O)(=O)c2ccccc2OCCCl)n1
inactive: Potency [1] | Potency [2] | outcome [3] | max response [4] 6.36% | Potency [5] | Potency [6] | Potency [7] | Potency [8] | Potency [9] | outcome [10] | Potency [11] | Potency [12] | Potency [13] | Potency [14] | outcome [15] | Potency [16] | Potency [17] | Potency [18] | Potency [19]

FC(F)(F)C(F)(F)C(F)(F)C(F)(F)C(F)(F)C(F)(F)C(F)(F)C(F)(F)Br
inactive: Potency [1] | Potency [2] | outcome [3] | max response [4] -0.235% | Potency [5] | Potency [6] | Potency [7] | Potency [8] | Potency [9] | outcome [10] | Potency [11] | Potency [12] | Potency [13] | Potency [14] | outcome [15] | Potency [16] | Potency [17] | Potency [18] | Potency [19]
